# Source: the supplement of paper PMC6555819
# Tested on: RARg:RXRa (NR concentration 270 nM, RXRa partner concentration 90 nM)
# Test: PBM binding z-score (relative to random genomic background probes); higher = stronger binding; sequences stand for … in GC…GCGATTGACAGCGTAGAATGAAGG
# In short: (§1)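 Random background probes are the reference for binding z-scores. These scores derive from regression-normalized fluorescence on custom Agilent 4×180K protein-binding microarrays incubated 1 h with ligand-free nuclear receptor dimers. Binding was detected with antibodies against each partner (one per run).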
row,Sequence,PBM binding z-score
1,TAAATGAGGTTATAAGATCAGGGAACGTTGCAAA,1.79
2,TCGAGTACGTTACCAATGGGGCATTCAGCTTTCT,-0.336
3,CCGACTGGGGCAAGGTTACCAGAACGCACAGCCA,1.01
4,CCTACTGGGCCAAAGGTCATTAATTCCAATGCTC,5.3
5,ATATATAGGTTAGCTGGGGTCATTCAGACTAGGC,4.47
6,ATATGTAGGTTACATCCGGGTCATTCAAGCTATG,3.76
7,CCTACTTGGCCATTCAGAGGTCATTGATCATATG,3.64
8,GATACAGGGTCAGCTAGAGGCCAGACTATGGAAA,6.62
9,CCTCCTGGGCCAAGGTCATTGATCAGTCAAAGCA,3.6
10,GCTATTAGTTGCAAGGGCAACCGAATGATTCTCG,0.13
11,ACTATTAGTTGACTTAGGGCTACCGATACGACGC,0.457
12,TCATATAGGTAAATGCTAGGTGAAAATCCGATCT,0.578
13,TCTAGTTGGTCAAAGGTAACACACTCGAAATGCG,1.97
14,AGAACGAGGGCACGCTGAGTTGATAGTAGAGTAG,1.99
15,ACAGACAGGTGATGAGGGTAACTCAGGCTATCAT,0.294
16,GCGACTGGGGCATCAGCAGGTTGCCATAACTTAA,-0.0231
17,TCAGACAGGTAAAGGTAACTCAGGTACGCAGTCG,0.751
18,ATCGAAAGGTCGACGATGTGAGTATACACCGTTT,3.8

# Tested on: RARg homodimer (NR concentration 270 nM)
# Test: as above
# In short: as §1
row,Sequence,PBM binding z-score
1,CGTGAAAGTTCAAGGTAACGTAACAGAAAGCAGC,5.85
2,CCGACTGGGGCAAAGATTACCATACTCAGTACGA,0.405
3,TCTCGGAGGACGCGAAGGTCAGAGCTTTCCAGAG,2.1
4,ATATGTAGGTTATCGGGTCAGTCAGTTTGCGCAT,2.42
5,CATACTAGGTCACGAAAGGTCAAAGTCGAATGAC,8.68
6,TGAATGAGGTTAAAGATCAGGGAACGTGGCGTCG,1.12
7,GTACCAAGGTCAATAGGTCGTTGATGAGTAGGCG,5.59
8,TGTCAAGGTTCAAAGGTAACGTAAGTATCCACAC,3.11
9,TCTAGGTGGTCAAAGGTCACACACTCGAAATGCG,6.07
10,ACAGACAGGTGAGGAAGGTAACTCAGGCTATCAT,0.577
11,TCGAGTAGGTTAGTCGGGGCACTCAGCCAACATA,-0.0518
12,CGTCAAATTTCAACTAAGGTAACGTAAAGCACGC,0.568
13,AGTCAAAGTTCATCTAGGTTACGTAAGATATGCT,6.39
14,AGTCAAAGTTCAGGAAGAGGTAACGTAAAGCACG,4.81
15,CAGCCTAGGTTAGGGCCAGTATAGGAGGAACGTT,0.349
16,GCGACTGGGGCATCATCAGGTTACCATAACTTAA,0.679
17,TCTTGTAGTTCAATAGAGGTTAAGAAAGTGCGCT,2
18,TCTTGTAGATCAGCAGTTTAAGAAAGCTGGCCAA,-0.416
19,AGAATGAGGTTATTAAGATTAGGGAATTGCGGTC,0.836
20,TCGAGTAGGTTAGTCGGGGCTTTCAGCCAACATA,-0.728

row,Sequence,PBM binding z-score
1,GGCACGAGGGCAAGTTGATAGCAGAGTTTGATGG,2.12
2,ATAGAAAGGTCGTGAGGTGAGTATACAGAAAGGC,4.01
3,TAAATGAGGTTATAAGATCAGGGAACGTTGCAAA,0.975
4,TCGAGTACGTTACCAATGGGGCATTCAGCTTTCT,-0.335
5,CCGACTGGGGCAAGGTTACCAGAACGCACAGCCA,1.27
6,CCTACTGGGCCAAAGGTCATTAATTCCAATGCTC,4.49
7,ATATATAGGTTAGCTGGGGTCATTCAGACTAGGC,3.4
8,ATATGTAGGTTACATCCGGGTCATTCAAGCTATG,2.1
9,CCTACTTGGCCATTCAGAGGTCATTGATCATATG,2.6
10,GATACAGGGTCAGCTAGAGGCCAGACTATGGAAA,4.83
11,CCTCCTGGGCCAAGGTCATTGATCAGTCAAAGCA,3.13
12,GCTATTAGTTGCAAGGGCAACCGAATGATTCTCG,0.552
13,ACTATTAGTTGACTTAGGGCTACCGATACGACGC,0.61
14,TCATATAGGTAAATGCTAGGTGAAAATCCGATCT,0.633
15,TCTAGTTGGTCAAAGGTAACACACTCGAAATGCG,1.45
16,AGAACGAGGGCACGCTGAGTTGATAGTAGAGTAG,2.41
17,ACAGACAGGTGATGAGGGTAACTCAGGCTATCAT,0.502
18,GCGACTGGGGCATCAGCAGGTTGCCATAACTTAA,-0.244
19,TCAGACAGGTAAAGGTAACTCAGGTACGCAGTCG,0.576
20,ATCGAAAGGTCGACGATGTGAGTATACACCGTTT,3.82

# Tested on: RXRa DBDmut IVT, anti-RXR (DBD mutation: RXRa K156A/R161A, NR concentration 90 nM)
# Test: as above
# In short: as §1
row,Sequence,PBM binding z-score
1,CGTGAAAGTTCAAGGTAACGTAACAGAAAGCAGC,4.44
2,CCGACTGGGGCAAAGATTACCATACTCAGTACGA,0.314
3,TCTCGGAGGACGCGAAGGTCAGAGCTTTCCAGAG,0.401
4,ATATGTAGGTTATCGGGTCAGTCAGTTTGCGCAT,1.01
5,CATACTAGGTCACGAAAGGTCAAAGTCGAATGAC,2.83
6,TGAATGAGGTTAAAGATCAGGGAACGTGGCGTCG,1.61
7,GTACCAAGGTCAATAGGTCGTTGATGAGTAGGCG,2.86
8,TGTCAAGGTTCAAAGGTAACGTAAGTATCCACAC,4.37
9,TCTAGGTGGTCAAAGGTCACACACTCGAAATGCG,1.85
10,ACAGACAGGTGAGGAAGGTAACTCAGGCTATCAT,-0.639
11,TCGAGTAGGTTAGTCGGGGCACTCAGCCAACATA,0.105
12,CGTCAAATTTCAACTAAGGTAACGTAAAGCACGC,0.715
13,AGTCAAAGTTCATCTAGGTTACGTAAGATATGCT,4.52
14,AGTCAAAGTTCAGGAAGAGGTAACGTAAAGCACG,2.79
15,CAGCCTAGGTTAGGGCCAGTATAGGAGGAACGTT,-0.851
16,GCGACTGGGGCATCATCAGGTTACCATAACTTAA,0.291
17,TCTTGTAGTTCAATAGAGGTTAAGAAAGTGCGCT,2.27
18,TCTTGTAGATCAGCAGTTTAAGAAAGCTGGCCAA,0.659
19,AGAATGAGGTTATTAAGATTAGGGAATTGCGGTC,2
20,TCGAGTAGGTTAGTCGGGGCTTTCAGCCAACATA,0.169

row,Sequence,PBM binding z-score
1,GGCACGAGGGCAAGTTGATAGCAGAGTTTGATGG,2.06
2,ATAGAAAGGTCGTGAGGTGAGTATACAGAAAGGC,1.32
3,TAAATGAGGTTATAAGATCAGGGAACGTTGCAAA,1.21
4,TCGAGTACGTTACCAATGGGGCATTCAGCTTTCT,3.13
5,CCGACTGGGGCAAGGTTACCAGAACGCACAGCCA,-0.418
6,CCTACTGGGCCAAAGGTCATTAATTCCAATGCTC,1.34
7,ATATATAGGTTAGCTGGGGTCATTCAGACTAGGC,2.09
8,ATATGTAGGTTACATCCGGGTCATTCAAGCTATG,1.48
9,CCTACTTGGCCATTCAGAGGTCATTGATCATATG,1.92
10,GATACAGGGTCAGCTAGAGGCCAGACTATGGAAA,0.964
11,CCTCCTGGGCCAAGGTCATTGATCAGTCAAAGCA,0.822
12,GCTATTAGTTGCAAGGGCAACCGAATGATTCTCG,0.914
13,ACTATTAGTTGACTTAGGGCTACCGATACGACGC,0.644
14,TCATATAGGTAAATGCTAGGTGAAAATCCGATCT,1.54
15,TCTAGTTGGTCAAAGGTAACACACTCGAAATGCG,1.33
16,AGAACGAGGGCACGCTGAGTTGATAGTAGAGTAG,2.07
17,ACAGACAGGTGATGAGGGTAACTCAGGCTATCAT,-0.49
18,GCGACTGGGGCATCAGCAGGTTGCCATAACTTAA,-0.343
19,TCAGACAGGTAAAGGTAACTCAGGTACGCAGTCG,1.53
20,ATCGAAAGGTCGACGATGTGAGTATACACCGTTT,1.13
